Results taken from PubChem BioAssay (NCI).
This is part of a sample that, as a whole, favours compounds with a hit. Of some 79,000 tested, about 15% had one in any assay. Calls of active or inactive are those of the source. Rule as the data show it: active = growth inhibition above about 70%; inactive = the rest.

Experiments:
[1] = NCI Yeast Anticancer Drug Screen. Data for the rad52 strain (AID 147);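 also: 0% = growth of vehicle-treated control cultures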; conditions: S. cerevisiae rad52 mutant growth inhibition, active compounds read high
Outline: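 Yeast strain carrying a DNA damage repair alteration was exposed to test compounds. Growth inhibition was measured relative to vehicle-treated controls.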

[2] = NCI Yeast Anticancer Drug Screen. Data for the wt1 strain (AID 149);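 also: 0% = growth of vehicle-treated wt1 cultures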; conditions: S. cerevisiae wt1 strain (SPY 50644) growth inhibition, active compounds read high
Outline: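 Growth inhibition read against vehicle controls after compound exposure of the wt1 yeast strain.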

[3] = NCI Yeast Anticancer Drug Screen. Data for the rad50EPP+ strain (AID 151);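 also: 0% = growth of vehicle-treated control cultures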; conditions: S. cerevisiae rad50 mutant strain, active compounds read high
Outline: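 Yeast strain carrying rad50 alteration (rad50EPP+) exposed to compounds; growth inhibition measured relative to vehicle-treated controls.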

[4] = NCI Yeast Anticancer Drug Screen. Data for the rad50 strain (AID 155);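 also: 0% = growth of vehicle-only cultures of the same strain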; conditions: S. cerevisiae rad50 strain growth inhibition, active compounds read high
Outline: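 Readout: growth inhibition relative to vehicle-treated cultures. Compound exposure was carried out in a genetically defined yeast strain deficient in DNA damage repair.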

[5] = NCI Yeast Anticancer Drug Screen. Data for the mec2-1 strain (AID 157); conditions: S. cerevisiae mec2-1 strain, active compounds read high
Outline: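 mec2-1 yeast strain, carrying an alteration in DNA damage repair or cell cycle control, was exposed to compounds; growth inhibition was measured relative to vehicle-treated controls.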

[6] = NCI Yeast Anticancer Drug Screen. Data for the rad14 strain (AID 159);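 also: 0% = growth of vehicle-treated control cultures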; conditions: S. cerevisiae rad14 strain growth inhibition, active compounds read high
Outline: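 Growth inhibition vs vehicle controls; genetically altered yeast strain (DNA damage repair defect) treated with test compounds.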

[7] = NCI Yeast Anticancer Drug Screen. Data for the sgs1 mgt1 strain (AID 161);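 also: 0% = growth of cultures given vehicle only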; conditions: S. cerevisiae sgs1 mgt1 strain, active compounds read high
Outline: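 Yeast cells carrying a defined DNA-repair defect were exposed to test compounds. Growth inhibition was measured relative to vehicle-treated controls.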

[8] = NCI Yeast Anticancer Drug Screen. Data for the CLN2oe strain (AID 163);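 also: 0% = growth of vehicle-only control cultures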; conditions: S. cerevisiae CLN2oe strain, active compounds read high
Outline: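 Yeast cells carrying a defined cell-cycle control alteration were exposed to test compounds. Growth inhibition was scored against vehicle-treated control cultures.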

[9] = NCI Yeast Anticancer Drug Screen. Data for the cln2 rad14 strain (AID 165);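 also: 0% = growth equal to vehicle treated cultures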; conditions: S. cerevisiae cln2 rad14 strain, active compounds read high
Outline: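 Yeast carrying cln2 and rad14 alterations (cell cycle control and DNA damage repair) were exposed to compounds. Growth inhibition was measured against vehicle-treated controls.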

[10] = NCI Yeast Anticancer Drug Screen. Data for the bub3 strain (AID 167); conditions: S. cerevisiae bub3 mutant strain, active compounds read high
Outline: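 Readout: yeast growth inhibition, expressed relative to vehicle-only wells. The test organism is a mutant strain from a panel with lesions in DNA repair or checkpoint genes.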

[11] = NCI Yeast Anticancer Drug Screen. Data for the wt2 strain (AID 169);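 also: 0% = growth of vehicle-treated yeast cultures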; conditions: S. cerevisiae wt2 strain growth inhibition, active compounds read high
Outline: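 Yeast cells were exposed to test compounds, and growth inhibition was measured relative to vehicle-treated controls.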

[12] = NCI Yeast Anticancer Drug Screen. Data for the mlh1 strain (AID 171);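 also: 0% = growth of vehicle-treated control cultures of the same strain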; conditions: S. cerevisiae mlh1 strain growth inhibition, active compounds read high
Outline: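 Yeast carrying a defined genetic alteration in DNA damage repair or cell cycle control were exposed to test compounds. Growth inhibition was measured relative to vehicle-treated controls.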

[13] = NCI Yeast Anticancer Drug Screen. Data for the sgs1 strain (AID 173);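 also: 0% = growth of vehicle-only control cultures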; conditions: S. cerevisiae sgs1 mutant, active compounds read high
Outline: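 Yeast mutant strains carrying defined defects in DNA damage repair or cell cycle control were exposed to test compounds. Growth inhibition was scored against vehicle-treated controls.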

[14] = NCI Yeast Anticancer Drug Screen. Data for the mlh1 rad18 strain (AID 175); conditions: S. cerevisiae mlh1 rad18 strain growth inhibition, active compounds read high
Outline: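 Growth inhibition of the yeast strain was measured after compound exposure and expressed relative to vehicle-treated controls. The strain carries defined defects in DNA damage repair.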

[15] = NCI Yeast Anticancer Drug Screen. Data for the rad18 strain (AID 177); conditions: S. cerevisiae rad18 mutant growth inhibition, active compounds read high
Outline: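 Yeast carrying a defined DNA damage repair alteration were exposed to compounds. Growth inhibition was expressed relative to vehicle-treated controls.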

[16] = NCI Yeast Anticancer Drug Screen. Data for the mgt1 strain (AID 153); conditions: S. cerevisiae mgt1 mutant growth inhibition, active compounds read high
Outline: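 Yeast mgt1 strain (DNA repair/cell-cycle alteration panel) exposed to compounds; growth inhibition measured relative to vehicle-treated controls.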

[17] = at 5.0 µM (retest, dose inferred, filed as 0.5)
[18] = at 50.0 µM (retest, dose inferred, filed as 5.0)

Measured: growth inhibition

CN(C)/C=C/c1nnc([N+](=O)[O-])s1
active: [1]; at 100.0 µM 98% | [2]; at 100.0 µM 98% | [3]; at 100.0 µM 96% | [4]; at 33.0 µM 94% | [4]; [18] 90% | [4]; at 50.0 µM 95% | [4]; at 100.0 µM 97% | [5]; at 50.0 µM 76.2% | [5]; at 100.0 µM 90% | [6]; at 33.0 µM 79% | [6]; at 100.0 µM 99% | [7]; [18] 80% | [7]; at 50.0 µM 94% | [8]; at 100.0 µM 97% | [10]; [18] 77% | [10]; at 50.0 µM 96% | [10]; at 100.0 µM 98% | [11]; at 100.0 µM 98% | [12]; at 100.0 µM 99% | [13]; at 100.0 µM 98% | [14]; [18] 77% | [14]; at 50.0 µM 89.8% | [15]; at 100.0 µM 97%
inactive: [1]; at 1.2 µM -2% | [1]; at 3.7 µM -3% | [1]; at 11.0 µM 5% | [1]; at 33.0 µM 28% | [2]; at 1.2 µM -7% | [2]; at 3.7 µM -8% | [2]; at 11.0 µM -10% | [2]; at 33.0 µM -1% | [3]; at 1.2 µM 1% | [3]; at 3.7 µM 12% | [3]; at 11.0 µM 35% | [3]; at 33.0 µM 65% | [4]; at 1.2 µM -8% | [4]; at 3.7 µM -3% | [4]; [17] -144% | [4]; at 11.0 µM 49% | [5]; at 1.2 µM 4% | [5]; at 3.7 µM 0% | [5]; [17] -48% | [5]; at 11.0 µM -6% | [5]; at 33.0 µM 1% | [5]; [18] 4% | [6]; at 1.2 µM -4% | [6]; at 3.7 µM 2% | [6]; at 11.0 µM 28% | [7]; [17] -63% | [8]; at 1.2 µM -2% | [8]; at 3.7 µM -3% | [8]; at 11.0 µM -2% | [8]; at 33.0 µM 9% | [9]; [17] -63% | [9]; [18] -23% | [9]; at 50.0 µM 28.6% | [10]; at 1.2 µM -5% | [10]; at 3.7 µM -2% | [10]; [17] -65% | [10]; at 11.0 µM -3% | [10]; at 33.0 µM 6% | [11]; at 1.2 µM -1% | [11]; at 3.7 µM -1% | [11]; at 11.0 µM -2% | [11]; at 33.0 µM 7% | [12]; at 1.2 µM 5% | [12]; at 3.7 µM -8% | [12]; at 11.0 µM -1% | [12]; at 33.0 µM 41% | [13]; at 1.2 µM -2% | [13]; at 3.7 µM -4% | [13]; at 11.0 µM -1% | [13]; at 33.0 µM 24% | [14]; [17] -115% | [15]; at 1.2 µM 0% | [15]; at 3.7 µM 5% | [15]; at 11.0 µM 21% | [15]; at 33.0 µM 56%

O=[N+]([O-])c1ccc(N/N=C/Cc2ccccc2)c([N+](=O)[O-])c1
inactive: [1]; at 1.2 µM -3% | [1]; at 3.7 µM -4% | [1]; at 11.0 µM -2% | [1]; at 33.0 µM 2% | [1]; at 100.0 µM 2% | [3]; at 1.2 µM -2% | [3]; at 3.7 µM 10% | [3]; at 11.0 µM 24% | [3]; at 33.0 µM 46% | [3]; at 100.0 µM 57% | [16]; at 1.2 µM -2% | [16]; at 3.7 µM 1% | [16]; at 11.0 µM -1% | [16]; at 33.0 µM -2% | [16]; at 100.0 µM 13% | [4]; at 1.2 µM 0% | [4]; at 3.7 µM -2% | [4]; [17] 5% | [4]; at 11.0 µM 4% | [4]; at 33.0 µM 8% | [4]; [18] 20% | [4]; at 50.0 µM -3.75% | [4]; at 100.0 µM -2% | [5]; at 1.2 µM -4% | [5]; at 3.7 µM -1% | [5]; [17] 1% | [5]; at 11.0 µM 2% | [5]; at 33.0 µM 6% | [5]; [18] 12% | [5]; at 50.0 µM 30.8% | [5]; at 100.0 µM 4% | [6]; at 1.2 µM -5% | [6]; at 3.7 µM -2% | [6]; at 11.0 µM 2% | [6]; at 33.0 µM 7% | [6]; at 100.0 µM 3% | [7]; [17] 3% | [7]; [18] 45% | [7]; at 50.0 µM 25% | [8]; at 1.2 µM -3% | [8]; at 3.7 µM 1% | [8]; at 11.0 µM 4% | [8]; at 33.0 µM 0% | [8]; at 100.0 µM -1% | [9]; [17] 7% | [9]; [18] -3% | [9]; at 50.0 µM -7.05% | [10]; at 1.2 µM 2% | [10]; at 3.7 µM 2% | [10]; [17] 9% | [10]; at 11.0 µM 12% | [10]; at 33.0 µM 27% | [10]; at 50.0 µM 67.2% | [10]; at 100.0 µM 39% | [11]; at 1.2 µM 4% | [11]; at 3.7 µM 5% | [11]; at 11.0 µM 5% | [11]; at 33.0 µM 6% | [11]; at 100.0 µM 5% | [12]; at 1.2 µM -4% | [12]; at 3.7 µM -5% | [12]; at 11.0 µM 0% | [12]; at 33.0 µM 6% | [12]; at 100.0 µM 11% | [13]; at 1.2 µM -4% | [13]; at 3.7 µM -1% | [13]; at 11.0 µM 2% | [13]; at 33.0 µM 9% | [13]; at 100.0 µM 22% | [14]; [17] 1% | [14]; [18] 29% | [14]; at 50.0 µM 12.1% | [15]; at 1.2 µM -2% | [15]; at 3.7 µM 3% | [15]; at 11.0 µM 11% | [15]; at 33.0 µM 17% | [15]; at 100.0 µM 21%
active: [10]; [18] 74%
